# Compounds without any hit were thinned out: in the full panel of roughly 83,000, 20% have a hit.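 Percent growth is the endpoint: 0 to 100 indicates growth inhibition (40 means 60% inhibition), 0 means no net growth, and negative values indicate cell death.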 Unmarked numbers belong to inactive results. Activity calls are given as the source filed them. How the source made its calls: active means growth percent below 10; inactive means the rest.
# What was measured:
# Test in all cases: NCI-60 one-dose screen, 48 h (100 = growth as untreated, 0 = no growth, -100 = all killed)
# Settings in all cases: 10 µM unless noted
# SR leukemia = system: SR leukemia
# RPMI-8226 leukemia = system: RPMI-8226 leukemia
# OVCAR-8 ovarian = system: OVCAR-8 ovarian
# OVCAR-5 ovarian = system: OVCAR-5 ovarian
# OVCAR-4 ovarian = system: OVCAR-4 ovarian
# SK-OV-3 ovarian = system: SK-OV-3 ovarian
# IGROV1 ovarian = system: IGROV1 ovarian
# OVCAR-3 ovarian = system: OVCAR-3 ovarian
# HS 578T breast = system: HS 578T breast
# NCI/ADR-RES ovarian = system: NCI/ADR-RES ovarian
# T-47D breast = system: T-47D breast
# BT-549 breast = system: BT-549 breast
# MDA-MB-435 melanoma = system: MDA-MB-435 melanoma
# SW-620 colon = system: SW-620 colon
# MCF7 breast = system: MCF7 breast
# HCT-116 colon = system: HCT-116 colon
# HCC-2998 colon = system: HCC-2998 colon
# KM12 colon = system: KM12 colon
SMILES,growth (SR leukemia),growth (RPMI-8226 leukemia),growth (OVCAR-8 ovarian),growth (OVCAR-5 ovarian),growth (OVCAR-4 ovarian),growth (SK-OV-3 ovarian),growth (IGROV1 ovarian),growth (OVCAR-3 ovarian),growth (HS 578T breast),growth (NCI/ADR-RES ovarian),growth (T-47D breast),growth (BT-549 breast),growth (MDA-MB-435 melanoma),growth (SW-620 colon),growth (MCF7 breast),growth (HCT-116 colon),growth (HCC-2998 colon),growth (KM12 colon)
O=C(c1ccccc1)c1ccc(Oc2ccc([N+](=O)[O-])cc2[N+](=O)[O-])cc1,14.6%,35.2%,41.5%,59.9%,28.5%,99.9%,1.87% (active),48.7%,90.7%,4.04% (active),66.1%,-1.35% (active),-43.7% (active),3.07% (active),15.6%,-12.8% (active),97.8%,-17.8% (active)
CC1c2ccccc2-c2ccccc2N1C (stereo not drawn),96.3%,90.5%,106%,101%,110%,101%,98.3%,104%,112%,108%,85.7%,103%,119%,108%,99.4%,96%,105%,104%
Cc1cnc2nc(-c3ccc(N(C)C)cc3)cn2c1,100%,117%,103%,78.4%,118%,119%,-14.9% (active),107%,109%,85.9%,89.8%,112%,96.3%,116%,92.1%,97.2%,111%,104%
COC(=O)[C@H](CCCCNC(=O)OCc1ccccc1)NC(=O)[C@@H](NC(=O)Nc1cc(C(F)(F)F)cc(C(F)(F)F)c1)C(C)C,-23.3% [100 µM] (active),-20.6% [100 µM] (active),-22.1% [100 µM] (active),41.6% [100 µM],-68.8% [100 µM] (active),-23.4% [100 µM] (active),-61% [100 µM] (active),-92.5% [100 µM] (active),-1.7% [100 µM] (active),60.4% [100 µM],-57.6% [100 µM] (active),47.1% [100 µM],-86% [100 µM] (active),-14.6% [100 µM] (active),-18.2% [100 µM] (active),-86.6% [100 µM] (active),-43.4% [100 µM] (active),7.99% [100 µM] (active)
C[C@]12CCC(=O)C=C1CCC1C2[C@@H](O)C[C@@]2(C)C1CC[C@]2(O)C(=O)COC(=O)CCC(=O)O (stereo partly drawn),105%,63.6%,95.6%,99.4%,102%,89%,93.6%,123%,138%,95.7%,114%,100%,96.3%,113%,102%,106%,98%,109%
O=C1/C(=C\c2coc3ccccc3c2=O)c2ccccc2N1c1c(Cl)cccc1Cl,19.5%,10.2%,31.6%,102%,49.5%,74.8%,48.7%,16.8%,27.4%,36.1%,30%,41.1%,14.5%,35%,31.6%,35.6%,53%,27.1%
COc1cc(C2CC(c3ccc(C)cc3)=NN2C=O)ccc1OCCN(C)C (stereo not drawn),89.2%,90.2%,92.6%,94.3%,97.9%,96.2%,101%,103%,87.5%,90.9%,90.6%,80.7%,102%,96.5%,92.5%,88.9%,98.4%,101%
C[C@H](C(=O)N[C@@H](Cc1ccc(-c2ccccc2)cc1)C(=O)NC1CC(C)(C)N(C)C(C)(C)C1)c1ccc(-c2ccccc2)c(F)c1,-40.5% (active),-41.6% (active),-46.5% (active),-70.2% (active),-50.7% (active),-33.3% (active),-26.4% (active),-82.9% (active),-35.1% (active),-5.29% (active),-52.7% (active),-82.5% (active),-84.9% (active),-76.8% (active),-79.6% (active),-87.6% (active),-86.8% (active),-78.6% (active)
CC(C)C[C@H](NC(=O)/C=C/Cn1ccc2ccccc2c1=O)B(O)O,9.14% (active),11.1%,86.8%,47.2%,89.3%,69.2%,77%,0.848% (active),43.8%,106%,17.6%,27.9%,-44.3% (active),24.6%,26.5%,16.2%,62.5%,37.8%
C/C(=C\CCc1ccoc1)CC/C=C(\C)CCCC1COC(=O)C1 (stereo not drawn),100%,97.1%,95.6%,101%,87.6%,101%,96.1%,105%,97.5%,101%,87.7%,108%,88.8%,103%,90.6%,98.2%,107%,93.3%
CCN(Cc1cccc(S(=O)(=O)[O-])c1)c1ccc(C(=C2C=CC(=[N+](CC)Cc3cccc(S(=O)(=O)O)c3)C=C2)c2ccccc2S(=O)(=O)O)cc1,95.6%,100%,104%,94.5%,93.4%,102%,110%,102%,106%,102%,90.3%,104%,94.2%,103%,90.2%,95.1%,97.8%,94.4%
CCCCCCCCCCNCCSS(=O)(=O)O,52.1%,98.2%,65.9%,103%,102%,84.8%,91.2%,72.3%,52.1%,83.7%,88.7%,113%,62.4%,81.8%,19.2%,52.9%,76.4%,4.36% (active)
COc1cccc2c1C(=O)c1c(O)c3c(c(O)c1C2=O)C[C@@](O)(C(C)=O)C[C@@H]3O[C@H]1C[C@H](N)[C@H](O)[C@H](C)O1,-5.17% (active),-22.9% (active),-6.3% (active),2.15% (active),-16.8% (active),7.97% (active),-10.2% (active),-18.7% (active),-17.6% (active),11.8%,-12.2% (active),-58.8% (active),-98.7% (active),-12.8% (active),0% (active),0.333% (active),-70.4% (active),-14.9% (active)
N#Cc1c(-c2ccc(F)cc2)n2c(nc1=O)SC(=O)C2=O,91.3%,76.8%,98%,110%,100%,115%,108%,123%,104%,94.5%,114%,99.1%,96.5%,103%,89.4%,102%,102%,104%
N#CSCC1CC(O)(c2ccccc2)C(c2ccccc2)C(c2ccc(Cl)cc2)O1 (stereo not drawn),-16% (active),-4.14% (active),-86.1% (active),0.178% (active),-32.7% (active),49.5%,-30.7% (active),-100% (active),-32.3% (active),-71.5% (active),-35.3% (active),-57.8% (active),-65.2% (active),-76.2% (active),-51.5% (active),-92.9% (active),-86.2% (active),-96% (active)
COc1ccc(C2=NN(C(C)=O)C(c3c(C)nn(-c4ccccc4)c3N3CCOCC3)C2)cc1 (stereo not drawn),90.5%,97.9%,94.4%,97.6%,89.5%,80.4%,103%,104%,96.7%,94.7%,93.3%,77%,97.2%,96.6%,91.7%,82.3%,102%,100%
